High-throughput results from PubChem.
LmPK inh = blocks Leishmania mexicana pyruvate kinase activity; Q27686; purified LmPK, Kinase-Glo ATP luminescence, 1 h; Potency, µM (top dose mostly 57.5 µM), for inactives: at the highest dose activity change, negative = inhibition, hits mostly inhibitors; hit rate 0.37% among 290,000; AID 1721
Target sequence (Q27686 whole entry, looked up): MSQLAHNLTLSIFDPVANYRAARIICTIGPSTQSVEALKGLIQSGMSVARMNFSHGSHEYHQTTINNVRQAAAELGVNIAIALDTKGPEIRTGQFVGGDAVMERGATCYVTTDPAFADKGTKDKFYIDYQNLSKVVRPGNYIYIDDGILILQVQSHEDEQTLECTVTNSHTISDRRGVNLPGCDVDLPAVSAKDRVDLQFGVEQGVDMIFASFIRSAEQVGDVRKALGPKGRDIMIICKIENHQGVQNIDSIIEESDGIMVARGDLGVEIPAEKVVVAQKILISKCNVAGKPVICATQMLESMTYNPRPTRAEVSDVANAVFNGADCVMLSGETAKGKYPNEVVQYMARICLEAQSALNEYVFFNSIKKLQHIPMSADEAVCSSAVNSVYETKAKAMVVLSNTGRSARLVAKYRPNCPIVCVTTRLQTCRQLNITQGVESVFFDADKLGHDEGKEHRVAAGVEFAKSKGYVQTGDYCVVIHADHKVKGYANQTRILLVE
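Pyruvate kinase activity monitored as ATP production (luciferase luminescence). Conditions: 0.1 nM enzyme, 0.5 mM PEP, 0.1 mM ADP, 1 h, RT; normalized against uninhibited and no-enzyme wells.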
Giardia FBPA inh = inhibitors of Giardia lamblia fructose-1,6-bisphosphate aldolase. A8B2U2. purified Giardia FBPA. Potency, µM (doses to about 59.6 µM), for inactives: at the top dose activity, negative = inhibition, hits mostly inhibitors. hit rate 0.71% among 290,000. AID 2451; further: nearly all actives have a fitted effect of over 55% in size
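Giardia FBPA (40 nM reagent) was preincubated 10 min at RT with compound (up to 57.5 uM final), then substrate plus GAPDH/TPI/NAD/arsenate coupling system with diaphorase/resazurin was added; resorufin fluorescence (525/598 nm) was read after 20 min.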
AMA1 RON2 block = disrupts binding of P. falciparum AMA1 to RON2; hit rate 0.2% among 360,000; Potency, µM (highest dose often 58.2 µM), without a hit: at the highest dose activity change, negative = inhibition, actives largely listed as inhibitors; AlphaScreen AMA1-biotinylated RON2 peptide binding; AID 720542;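 further: 0% = vehicle wells and -100% = peptide control; nearly all actives have a fitted effect of over 45% in size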
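AMA1 (3D7) with his tag at 25 nM final met compounds first, then biotinylated RON2 peptide at 25 nM; detection used donor plus acceptor beads, 10 µg/mL apiece, read by AlphaScreen after 30 min at room temperature.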
AmpC no deterg = blocks E. coli AmpC beta-lactamase in detergent-free assay; P00811; AmpC nitrocefin hydrolysis, absorbance 480 nm, 0.0001% Triton; Potency, µM (highest dose often 57.1 µM), for inactives: top-dose activity change, negative = inhibition, hits mostly inhibitors; hit rate 0.52% among 330,000;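 further: plate controls were no compound for no effect and no enzyme for full effect; nearly all actives have a fitted effect of over 20% in size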
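20 mM phosphate pH 7.0 + 0.01% (detergent screen) or 0.0001% Triton X-100; 5.3 nM AmpC reagent; cpd preinc 15 min RT; nitrocefin (800 uM stock) to start; A480 q20 s × 4 min; Activity was normalised to no-enzyme and no-compound control wells.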
AmpC inh detg = AmpC beta-lactamase inhibition with detergent present | AmpC hydrolysis of nitrocefin, absorbance 480 nm, 0.01% Triton | P00811 | hit rate 0.041% among 370,000 | Potency, µM (titrated, usually from 114 µM), for the others: at the top dose activity change, negative = inhibition, most hits filed as inhibitors | AID 485294;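 further: 0% = no-compound wells and -100% = no-enzyme wells; nearly all actives have a fitted effect of over 25% in size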
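AmpC (5.3 nM in the dispensed reagent) in 20 mM phosphate pH 7.0 with 0.01% (detergent screen) or 0.0001% Triton X-100 was preincubated with compounds for 15 min at room temperature. Nitrocefin was then added from an 800 uM solution, and hydrolysis was followed at 480 nm.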
* hit, by the source's call; u = inconclusive; x = not tested or not shown; [ ] = dose if it differs, or a comment. In the library only some 1.3% were active in any assay of this set; here they are far more common. The call rests on the fitted dose curve; in most records, active means well fitted curve in the direction sought with a large enough effect; inconclusive means small, poorly fitted or top-dose-only effect, or another doubt; inactive means no such curve, though single readings can be large; an effect the other way counts as inactive or inconclusive. Unless noted, on the % scale 0 is the no-effect control and ±100 the full control effect; potency means the concentration at half of the fitted maximal effect.

SMILES | LmPK inh | Giardia FBPA inh | AMA1 RON2 block | AmpC no deterg | AmpC inh detg
CC1CN(C(=O)c2cccc(S(=O)(=O)N3CCN(c4ccccc4)CC3)c2)CC(C)O1 (configuration not stated) | x | x | 10.9% | 181.0% | 6.3%
COc1cccc(C=Nc2cc(C)on2)c1O | 15.8µM* | 0.0% | 21.0% | -16.6% | -1.4%
O=C(CCC1CCCC1)N1CCc2c([nH]c3ccccc23)C1c1ccc(Cl)cc1 (configuration not stated) | x | x | x | x | -0.3%
O=C(Nc1ccc(NC(=O)c2ccc3c(c2)OCCO3)cc1)c1ccccc1 | -6.6% | 7.2% | 27.4% | -11.6% | 2.9%
Cc1ccc(NC(=O)c2ccoc2C)cc1C | 14.1µM* | -6.6% | -19.7% | -20.3% | 1.4%
O=C(NCc1cccnc1)c1cccc(C(F)(F)F)c1 | -1.6% | -1.2% | 3.2% | 0.316µM* | -0.6%
COc1ccccc1OCCSc1nc2ccccc2n1CC(=O)O | x | x | -8.7% | x | x
Cc1ccnc(NS(=O)(=O)c2ccc(NC(=O)c3ccc(S(=O)(=O)N4CC(C)OC(C)C4)cc3)cc2)n1 (configuration not stated) | 0.8% | 0.3% | -5.5%[11.6 µM] | 31.6µM* | -3.2%
CCNC(=O)C1(C)CCN(Cc2csc(-c3ccccc3)n2)C1 (configuration not stated) | x | x | 9.4% | x | x
CCc1ccc(CN2CCN(Cc3ccc(SC)cc3)CC2)cc1 | -6.3% | 17.7µM* | 12.6µM* | 32.5% | -12.5%
CC(C)NC(=O)c1cc(C2CCCCN2C(=O)OCCF)on1 (configuration not stated) | x | x | -1.5% | x | x
O=C(Cc1c(F)cccc1Cl)OCN1C(=O)c2ccccc2C1=O | -3.6% | 0.9% | -2.9% | -3.5% | -1.0%
Cc1ccc(C(=O)Nc2ccc(Cl)cn2)cc1 | -25.9% | -13.7% | 30.5% | -21.1% | -17.8%
COc1ccc2c(c1)c(C(=O)N/N=C/c1cccc(Br)c1)c(C)n2C | 1.7% | 19.9µM* | -12.4% | -3.8% | 6.7%
Cc1ccc(Cl)cc1NC(=O)Nc1cccs1 | 2.8% | -13.3% | -1.2% | 14.1µM* | 0.1%
Cc1ccccc1NC(=O)CSc1n[nH]c(-c2ccccn2)n1 | -1.7% | u | 8.91µM* | -9.9% | -0.3%
Oc1cc2c(cc1CN1CCN(c3ccccc3)CC1)CCC2 | 4.2% | -1.8% | 28.3% | -24.0% | -15.2%
CN(CCOc1ccccc1)C(=O)c1cc(S(=O)(=O)N2CCOCC2)c(Cl)cc1Cl | x | x | 15.6% | x | x
Cc1occc1C(=O)Nc1cccc2ccccc12 | 25.1µM* | -13.0% | 2.7% | -24.3% | 5.4%
CC1=C(C)C(=O)C(CCCCC#CCCCC#CCO)=C(C)C1=O | 4.3% | 17.7µM* | -28.4% | 22.8% | -11.3%
Cc1cc(C)nc(Nc2ncc(O)n2-c2ccc(C)c(C)c2)n1 | -1.8% | -8.8% | 55.2% | -9.0% | -0.4%
CCOC(=O)Cc1ccc2sc(-c3ccccc3)nc2c1 | 15.8µM* | 6.5% | 49.5% | 10.7% | -2.6%
Cc1ccc(N(C)C(=O)N2CCN(c3ccccn3)CC2)cc1 | 2.4% | -3.3% | -2.3% | 10µM* | u
O=C(Nc1ccc2c(c1)CCCN2C(=O)c1cccs1)c1ccccc1Cl | x | x | x | x | -12.3%
Cc1nc2cc(OC3(C)CCN(Cc4ccc(OC(F)(F)F)cc4)C3)ccc2s1 (configuration not stated) | x | x | -14.6% | x | x
SMILES | LmPK inh | Giardia FBPA inh | AMA1 RON2 block | AmpC no deterg | AmpC inh detg
NC(=O)c1ccsc1NC(=O)COC(=O)COc1ccccc1[N+](=O)[O-] | x | x | 16.8% | -43.2% | 56.2µM*
CCc1nc(SCC(=O)NCc2ccc(F)cc2)c2c(=O)n(C)c(=O)n(C)c2n1 | -1.7% | 1.5% | -3.6% | 2.51µM* | u
O=C1c2ccccc2C(Nc2ccc3c(c2)OCCO3)N1Cc1ccc2c(c1)OCO2 (configuration not stated) | 4.0% | -7.4% | u | 10µM* | u
CC1CCN(S(=O)(=O)c2ccc(NC(=O)c3cccs3)cc2)CC1 | -0.3% | -3.9% | -1.7% | 28.2µM* | u
COc1ccc(C(O)c2ncc(-c3ccccc3Cl)[nH]2)cc1F (configuration not stated) | x | x | 0.0% | x | x
O=C(/C=C/c1cn(-c2ccccc2)nc1-c1ccccc1)Nc1ccc(C(=O)O)cc1 | 2.2% | -0.5% | 8.9% | -32.7% | -0.5%
C/C(=N\NC(=O)c1ccc(NS(=O)(=O)c2cccs2)cc1)c1ccc2c(c1)OCO2 | 3.2% | 3.7% | 23.5% | 17.8µM* | 1.5%
O=C(NCc1ccc2[nH]c3c(c2c1)CCCC3)c1ccc(S(=O)(=O)N2CCCC2)cc1 | -2.4% | -3.5% | -9.2% | -10.4% | -13.0%
O=C(CNC(=O)c1cc(-c2ccccc2)nn1-c1ccccc1)Nc1ccccc1Br | x | x | 3.4% | x | x
Clc1cccc(N2CCN(Cc3nc(-c4ccccc4)no3)CC2)c1 | 2.4% | 0.8% | -9.9% | 10µM* | u
Cc1cc(C(=O)CSc2nn(-c3ccccc3)c(=S)s2)c(C)n1Cc1ccco1 | -3.8% | -1.7% | 0.7% | 28.2µM* | -0.4%
Cc1ccc(N=Cc2cc(Cc3ccccc3Cl)cc([N+](=O)[O-])c2O)c(O)c1 | -4.6% | u | 10µM* | -45.1% | 4.1%
CCNc1ncc2ncc(=O)n(CCOC)c2n1 | x | -3.3% | x | x | x
CN1CCc2cc(O)c(O)cc2C1Cc1ccc(O)c(O)c1 (configuration not stated) | x | -27.3% | x | x | x
Cc1cccc(NC(=O)/C(C#N)=C/c2cn(CC(=O)NCc3ccco3)c3ccccc23)c1C | 3.2% | 5.2% | 0.0% | 14.1µM* | -11.8%
O=C(CSc1nc(-c2ccccc2)c(-c2ccccc2)o1)NCCCO | -4.8% | x | 8.5% | 155.4% | u
Cc1[nH][nH]c(=O)c1C(c1c(C)[nH][nH]c1=O)c1cn(Cc2cccc3ccccc23)c2ccccc12 | 0.6% | u | -4.4% | -46.8% | -8.3%
CCCOC(=O)c1ccc(OCC(O)CN2CCN(C(=O)c3ccccc3)CC2)cc1 (configuration not stated) | 7.7% | -2.3% | 3.7% | 135.8% | u
NC(N)=Nc1cc2ccccc2c2ccccc12 | -0.1% | 3.15µM* | x | -33.0% | -2.3%
COc1ccc2c(c1)c(=O)c(C(=O)c1ccc(C)cc1)cn2CC(=O)Nc1ccc(F)cc1 | 2.3% | 0.5% | -0.4% | 17.8µM* | u
